# Assay outcomes as filed in PubChem.
# Peg3 imprint: qHTS Assay for Compounds that Induce Erasure of Genomic Imprints; 110,000 tested, 0.02% active; mouse ES Peg3-LacZ reporter, beta-gal luminescence, 40 h; Potency, µM (series often up to 60.7 µM), hits mostly activators
#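 Readout: BetaGlo luminescence (5 min, room temp) for LacZ from the normally silent maternal Peg3 allele in female Peg3LacZ-Neo ES cells. Cells 300/well, 40 h, 37C, 5% CO2. Data normalized per plate to negative controls.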
# TSHR agonist: qHTS Assay for Agonists of the Thyroid Stimulating Hormone Receptor; 73,000 tested, 0.48% active; Potency, µM (series often up to 57.1 µM), most hits filed as activators; HEK293-CNG-TSHR cells (CNG channel as cAMP sensor), membrane potential dye, cAMP; active means well fitted activation curve with a large enough effect in the main read-out, with a control signal flat, not every such curve was filed as active; inconclusive means small, poorly fitted or top-dose-only effect, or a change in a side signal; inactive means no such curve, though single readings can be large or run the other way; reference of the percent scale not stated here;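 further: the control signal comes from parental cells without the receptor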
# Target sequence (P16473 whole entry, looked up): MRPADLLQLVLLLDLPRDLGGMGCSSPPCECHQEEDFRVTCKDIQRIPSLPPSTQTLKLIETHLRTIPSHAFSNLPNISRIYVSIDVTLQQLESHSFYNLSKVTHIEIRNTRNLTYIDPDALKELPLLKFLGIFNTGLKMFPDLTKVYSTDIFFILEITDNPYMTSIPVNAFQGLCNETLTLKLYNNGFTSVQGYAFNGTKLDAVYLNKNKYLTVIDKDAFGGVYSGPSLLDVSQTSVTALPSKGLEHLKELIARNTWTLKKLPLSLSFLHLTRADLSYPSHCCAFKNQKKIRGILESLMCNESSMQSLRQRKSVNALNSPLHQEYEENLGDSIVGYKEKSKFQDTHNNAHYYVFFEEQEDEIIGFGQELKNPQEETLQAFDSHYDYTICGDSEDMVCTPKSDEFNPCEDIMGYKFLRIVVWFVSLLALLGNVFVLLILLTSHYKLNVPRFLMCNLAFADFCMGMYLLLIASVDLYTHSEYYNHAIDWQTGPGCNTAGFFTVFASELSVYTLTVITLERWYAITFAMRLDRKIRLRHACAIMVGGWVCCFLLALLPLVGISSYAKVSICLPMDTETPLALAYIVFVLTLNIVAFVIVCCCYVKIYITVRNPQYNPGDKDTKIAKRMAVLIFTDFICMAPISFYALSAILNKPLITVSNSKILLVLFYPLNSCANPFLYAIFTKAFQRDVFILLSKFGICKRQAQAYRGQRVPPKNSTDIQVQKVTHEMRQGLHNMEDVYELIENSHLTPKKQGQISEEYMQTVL
#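 cAMP rise detected as CNG-channel membrane depolarization by fluorescent dye (emission 590 nm), 30 min after compound, following 60 min dye loading containing 100 uM RO 20-1724 at room temperature. Cells: TSHR/CNG HEK 293, with parental CNG HEK 293 as control.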
# HEK293 cAMP cs: qHTS Assay for Agonists of the Thyroid Stimulating Hormone Receptor: Activators of Intracellular cAMP Concentrations in Parental HEK 293; parental HEK293 CNG cAMP sensor, membrane potential fluorescence; Potency, µM (titrated, usually from 57.1 µM), most hits filed as activators; 73,000 tested, 2.5% active; AID 938, 2007; further: nearly all actives have a fitted effect of over 55% in size
#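 Parental HEK 293 cells stably expressing a modified CNG channel (no TSHR) report cAMP rise as membrane depolarization. Membrane potential dye with 100 uM RO 20-1724 was loaded for 60 min at room temperature, then compound added for 30 min; fluorescence read at 590 nm.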
# IkB sig inh: IkB Signaling; ABC-DLBCL IkBa-CBG/CBR dual luciferase ratio, 4 h; response scale: scaled: untreated 0%, proteasome inhibitor 100%; Potency, µM (titrated, usually from 57.1 µM); 110,000 tested, 0.04% active; active means well fitted curve in the direction sought with a large enough effect in the signal ratio, not every such curve was filed as active; inconclusive means small, poorly fitted or top-dose-only effect, or a change in a side signal; the % refers to the signal ratio;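 further: the direction sought is a rising ratio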
#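 Curves were fitted separately to fusion (green), unfused (red) and ratio luminescence, then classed by r2, magnitude and activity. Cells: OCI-Ly3, 4 h compound plus doxycycline at 37C; 10 uM MG-132 defined full response.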
# p53ts 39C tox: qHTS Screen for Compounds that Selectively Target Cancer Cells with p53 Mutations: Cytotoxicity of p53ts Cells at the Nonpermissive Temperature | H1299-p53A138V viability at 39C, ATP luminescence, 24 h | Potency, µM (highest dose often 46.1 µM), actives largely listed as cytotoxic | 130,000 tested, 1.5% active; further: nearly all actives have a fitted effect of over 55% in size
# p53ts 32C tox: qHTS Screen for Compounds that Selectively Target Cancer Cells with p53 Mutations: Cytotoxicity of p53ts Cells at the Permissive Temperature. 130,000 tested, 0.93% active. AID 924, 2007. Potency, µM (doses to about 46.1 µM), hits mostly cytotoxic. H1299-p53A138V at 32C, ATP luminescence viability, 24 h; further: nearly all actives have a fitted effect of over 55% in size
#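 ATP-content luminescence (ATPlite) read-out after 24 h compound exposure at 32C in H1299-p53A138V cells (600/well). Tested up to 46 uM. Normalized to DMSO (0%) and 100 uM tamoxifen (100% killing); Hill-fit AC50.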
# A number is an active result; . = inactive; ? = inconclusive; / = no result given; [ ] = dose if it differs, or a comment. Hits are enriched below; roughly 3.1% of the tested compounds scored in any of these assays. Unless noted, the call rests on the fitted dose curve; in most records, active means well fitted curve in the direction sought with a large enough effect; inconclusive means small, poorly fitted or top-dose-only effect, or another doubt; inactive means no such curve, though single readings can be large; an effect the other way counts as inactive or inconclusive.
SMILES,Peg3 imprint,TSHR agonist,HEK293 cAMP cs,IkB sig inh,p53ts 39C tox,p53ts 32C tox
CCCCOc1cccc(OCCCC)c1C(=O)Nc1cc(C)on1,.,?,2µM,.,.,.
COCCn1nnnc1C(c1ccc(OC)cc1OC)N1CCN(c2ccccc2F)CC1 (stereo not drawn),.,?,25.1µM,.,.,.
Clc1ccc(CSc2nc3ncccc3[nH]2)cc1,.[10.9 µM],/,/,.,10µM,13µM
Cc1c(C(=O)Nc2ccccc2)sc2nc(-c3ccccc3)cn12,.,?,31.6µM,?,.,.
COc1ccc(C)cc1-n1nnc(S(=O)(=O)c2ccc(C)cc2)c1C,.[10.9 µM],/,/,?,.,.
Cc1ccc(S(=O)(=O)N(Cc2nccn2C)C(C)C)cc1,.,25µM,.,.,.,.
CCOc1ccccc1CNC(=O)c1cn(-c2ccc(OC)cc2)c(=O)c2ccccc12,.[10.9 µM],/,/,.,.,.
COc1cccc(Cn2c(=O)c(-c3cc(F)cc(F)c3)nc3cnc(N4CCNCC4)nc32)c1,.,.,.,.[11.4 µM],16µM,?
COC(=O)[C@@]1(Cc2ccc(F)cc2)[C@H]2c3cc(C(=O)N(C)C)n(Cc4ccc(O)c(OC)c4)c3C[C@H]2CN1C(=O)c1ccccc1,.,?,?,/,.,.
COc1cccc(N2CC(NC(=O)c3ccc(S(=O)(=O)N4CCCC4)cc3)CC2=O)c1 (stereo not drawn),.[10.9 µM],/,/,.,.,.
CCN1CCN(c2oc(COc3ccc(-c4ccccc4)cc3)nc2C#N)CC1,.,?,?,?,.,.
CCc1ccc2c(c1)NC(c1ccc(C)cc1)=NC(c1cccs1)=N2,.[10.9 µM],/,/,.,.,.
COC(=O)CNC(=O)[C@@]1(C)C=C[C@@H](Cc2ccccc2)N1C(=O)OC,.,.,.,/,.,.
O=C(c1ccco1)N1CCC2(CC1)CN(C(c1ccccc1)c1ccccc1)C2,/,?,?,.[11.4 µM],.,.
CCc1c(C)nc2cc(-c3cc(OC)cc(OC)c3)nn2c1N1CCCC1,.,?,20µM,?,.,.
COc1ccc(CNc2ncncc2-c2cccnc2)c(OC)c1,.,.,.,.[11.4 µM],.,.
Cc1ccnc(NC(=O)/C=C/c2cccs2)c1,/,/,/,/,7.1µM,/
CCOc1ccc(C(=O)Nc2cc(C)on2)cc1OCC,.,.,.,.,.,.
COCCNC(=O)CN(C(=O)Cn1nnc2ccccc21)c1ccccc1,.,.,.,.,.,.
Cc1ccc2[nH]c(=O)c3cc(C(=O)N(C)c4ccc(Br)cc4)sc3c2c1,.[10.9 µM],/,/,.,.,.
CCC(C)(C)NC(=O)C(c1cccn1C)N(Cc1ccccc1)C(=O)Cn1nnc2ccccc21 (stereo not drawn),.,?,10µM,.,.,.
COC(=O)C1C(=O)c2c([nH]c(C(=O)OCC3CCCO3)c2C)CC1C (stereo not drawn),.,.,.,.,?,13µM
Cc1ccc(C(CC(=O)NCC2(c3ccccc3)CCCC2)c2ccccc2)c(O)c1 (stereo not drawn),.[10.9 µM],/,/,?,15.8µM,.
Fc1cccc2sc(Nc3nnc(-c4ccccc4)o3)nc12,.,.,.,?,10µM,16µM
CC1CC(N(C(=O)c2ccco2)c2ccccc2)c2ccccc2N1 (stereo not drawn),.,13µM,.,?,.,.
SMILES,Peg3 imprint,TSHR agonist,HEK293 cAMP cs,IkB sig inh,p53ts 39C tox,p53ts 32C tox
CCOc1ccc(NC(=O)c2ccccc2CO)cc1,.,.,.,?,?,?
COc1ccc(-c2ccc3c(N)c(C(=O)c4ccc(OC)c(OC)c4)sc3n2)cc1,.[10.9 µM],/,/,?,?,.
CN(C)S(=O)(=O)c1ccc(S(=O)(=O)N(Cc2ccco2)Cc2ccccc2Cl)cc1,.,?,13µM,.,.,.
O=C(CSc1nnc(-c2ccncc2)n1Cc1ccco1)OC1CCCCC1,.,?,?,.,.,.
CCOc1ccc(C(=O)Nc2cccc(C)n2)cc1,/,.,.,.,?,5.01µM
O=C(Nc1c2c(nn1-c1ccc(Cl)cc1)CS(=O)(=O)C2)c1ccc(Br)cc1,.[10.9 µM],/,/,.,.,.
Cc1nnc(C)c2c(C)n(-c3ccc(Br)cc3)c(C)c12,.,?,4µM,.,.,.
Cc1cccc(NC(=O)c2sc3nc(-c4ccc(F)cc4)cn3c2C)n1,.,?,20µM,?,?,.
O=C(Nc1cccc(F)c1)C1CCN(S(=O)(=O)c2cccc3nsnc23)CC1,.[10.9 µM],/,/,?,.,.
COC(=O)C1C(=O)c2c([nH]c(C(=O)OC3CCCCCC3)c2C)CC1C (stereo not drawn),.,?,?,.,.,.
Cc1cccc(NC(=O)c2sc3nc(-c4ccccc4)cn3c2C)n1,.,?,25.1µM,?,.,.
COc1ccccc1CNc1ncnc2ccc(-c3ccoc3)cc12,.,?,20µM,.[11.4 µM],.,.
O=C1c2oc3ccccc3c(=O)c2C(c2cccc(Br)c2)N1Cc1ccco1 (stereo not drawn),.,?,12.6µM,.,.,.
CN(Cc1ccccc1)C(=O)CSc1nc2ccccc2c(=O)n1Cc1ccco1,.,?,25µM,?,.,.
COc1ccc(C(c2nnnn2Cc2cccs2)N2CCN(c3ccccc3F)CC2)cc1 (stereo not drawn),.,?,20µM,.,.,.
CC(C)C(=O)Nc1cc(C(F)(F)F)ccc1N1CCOCC1,.,.,.,.,.,.
CCC(CC)c1nn2c(=O)cc(COc3ccc(NC(=O)c4ccccc4Cl)cc3)nc2s1,.[10.9 µM],/,/,?,.,?
CCOc1ccc(NC(=O)CCn2cccn2)cc1,.[10.9 µM],/,/,.,.,.
COc1ccc(OC)c(-c2cc(C(=O)Nc3cnn(Cc4ccc(Cl)cc4Cl)c3)no2)c1,.[10.9 µM],/,/,?,4µM,?
CCc1nnc(NC(=O)CSc2nnc(-c3ccccc3OC)n2-c2ccccc2)s1,.,?,10µM,.,.,.
CCCC(=O)N(c1ccc(OCC)cc1)C1C=CS(=O)(=O)C1 (stereo not drawn),.,?,3.2µM,.,.,.
O=C(CSc1nnc(-c2ccco2)n1Cc1ccccc1)OC1CCCCC1,.,?,3.98µM,.,.,.
O=c1/c(=C\c2ccc3c(c2)OCO3)sc2n1CCCN=2,.,.,.,?,13µM,13µM
CC(=O)c1cccc(NC(=O)c2cc3ccccn3n2)c1,.,.,.,?,13µM,13µM
COc1ccc(CNc2ncnc3ccc(-c4ccoc4)cc23)c(OC)c1,.,?,?,.[11.4 µM],.,.
COc1cccc(Cn2c(=O)c(C)nc3cnc(OC)nc32)c1,.,?,?,.[11.4 µM],.,.
O=C(Nc1ccc(F)c(Cl)c1)C1CCN(c2ncccn2)CC1,.[10.9 µM],/,/,?,.,.
CN(C)S(=O)(=O)N1CCC(n2cnc3cccnc32)CC1,.[10.9 µM],/,/,.,.,.
C[C@@H]1C=C[C@](Cc2ccccc2)(C(=O)NCC2CC2)N1C(=O)c1ccccc1,.,?,16µM,/,.,.
